# According to PubChem BioAssay (NCI):
# The panel holds about 83,000 compounds, 20% with a hit somewhere; the sample as a whole holds those more often.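 Values shown are percent growth following 48 h exposure of cells in 96-well plates to a single concentration of compound; below 10 was considered active.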 Active and inactive are the calls of the source.
# Test system: UACC-257 melanoma
# Test: NCI-60 one-dose screen, 48 h (100 = growth as untreated, 0 = no growth, -100 = all killed)
# Conditions: 10 µM unless noted
row,SMILES,growth
1,CCN1CCN(/C(=N\c2sc(-c3ccccc3)nc2-c2ccccc2)c2ccccc2)CC1,80.4% (inactive)
2,CCCCN1C(=O)/C(=c2\sc3n(c2=O)C2C(NN=3)N(CC)C(=O)N2CC)c2cc(Cl)ccc21 (centres undefined),89.4% (inactive)
3,O=C1C2=C(C(=O)c3c(O)cccc31)C(c1ccco1)c1sc(=O)[nH]c1S2 (centres undefined),-28.2% (active)
4,COc1cc(/C=C/C(=O)c2ccc(C(F)(F)F)cc2)ccc1Oc1nc(NCCO)nc(N2CCOCC2)n1,97.4% (inactive)
5,OC1CCN(CCCOc2c3ccc(Cl)cc3nc3c2oc2ccc(Cl)cc23)CC1,-13.4% (active)
6,Nc1c(C(=O)Nc2ccc(Cl)cc2)sc2nc(-c3cnccn3)cc(-c3cccs3)c12,81.5% (inactive)
7,O=C(N/N=C/c1ccc([N+](=O)[O-])o1)c1[nH]c2ccc(Br)cc2c1-c1ccccc1,37.5% (inactive)
8,Cc1ccc(-c2nc(C(Cl)Cl)nc3cc(-c4ccccc4)nn23)cc1,28.9% (inactive)
9,CCOC(=O)c1c(NC(=O)c2cccc(C(F)(F)F)c2)sc2cc(O)ccc12,108% (inactive)
10,OC1CCN(CCCOc2c3ccccc3nc3c2oc2ccccc23)CC1,-17.7% (active)
11,COc1ccc(C(=O)/C=C/c2ccc(OCc3ccc(Cl)cc3)c(OC)c2)cc1OC,83.5% (inactive)
12,CN(C)CCCNc1c2ccccc2nc2c1oc1ccc(Cl)cc12,49.9% (inactive)
13,COc1ccc(NC2=CC(=O)C(C)=C(C)C2=O)cc1,45.4% (inactive)
14,COc1ccc(-n2c(SCC(=O)Nc3ccc(-c4nc5ccccc5[nH]4)cc3)nc3ccccc3c2=O)cc1,45.3% (inactive)
15,C/C(=N\NC(N)=O)c1c(O)sc(=O)[nH]c1=O,96.5% (inactive)
16,OC1CCN(CCCOc2c3ccc(Cl)cc3nc3c2oc2ccccc23)CC1,-69.2% (active)
17,NS(=O)(=O)c1ccc(Nc2nc(Nc3ccccc3)nc(-n3nc(-c4ccccc4)cc3-c3ccccc3)n2)cc1,59.6% (inactive)
18,COc1cc(OC)c(C2C(Cl)C(=O)N2Nc2ncnc3ccccc23)cc1OC (centres undefined),111% (inactive)
19,CN(C)CCCOc1c2ccc(Cl)cc2nc2c1oc1ccc(Cl)cc12,41.3% (inactive)
20,Cc1[nH]nc2ncc(C#Cc3cncc(C(=O)Nc4ccc(CN5CCN(C)CC5)c(C(F)(F)F)c4)c3)cc12,14.7% (inactive)

row,SMILES,growth
1,CC1=C(C)C(=O)C(Nc2cccc(C(F)(F)F)c2)=C(Cl)C1=O,78.5% (inactive)
2,Cn1cc(-c2cc(N)n3nc(-c4cn(C)c5ccc(Br)cc45)cc3n2)c2cc(Br)ccc21,109% (inactive)
3,O=c1[nH]c2ccc(Cl)cc2cc1CSc1ccccc1Nc1nccc(-c2ccc(Cl)cc2)n1,100% (inactive)
4,COc1ccc(-c2nc3ccc(-c4nnc(SCC(=O)Nc5ccc(C(=O)/C=C/c6ccccc6)cc5)o4)cc3[nH]2)cc1OC,110% (inactive)
5,N#Cc1nc(-c2ccccc2)oc1S(=O)(=O)N1CCN(CCc2ccccn2)CC1,77% (inactive)
6,CN1CCN(Cc2ccc(NC(=O)c3cncc(C#Cc4cnc5[nH]ncc5c4)c3)cc2C(F)(F)F)CC1,40.5% (inactive)
7,COc1cc(/C=C/C(=O)c2ccc(F)cc2)ccc1Oc1nc(NCCO)nc(N2CCOCC2)n1,98.3% (inactive)
8,Clc1ccc2c(OCCCN3CCOCC3)c3oc4ccccc4c3nc2c1,59.8% (inactive)
9,O=C(c1ccc(O)cc1)C1[C@H](c2ccc(Cl)cc2)[C@@H](c2ccccc2)NC12C(=O)Nc1ccc(Cl)cc12 (some centres undefined),62.9% (inactive)
10,Nc1cc(-c2c[nH]c3ccccc23)nc2cc(-c3c[nH]c4ccccc34)nn12,70.2% (inactive)
11,Oc1c(Cl)cc(Cl)c2ccc(CN3CCCCC3)nc12,43.1% (inactive)
12,CN(C)CCCOc1c2ccc(Cl)cc2nc2c1oc1ccccc12,-18.5% (active)
13,CS(=O)(=O)c1ccc(-c2nc3ccccn3c2/C=N/Nc2nc(-c3ccc(Br)cc3)cs2)cc1,122% (inactive)
14,C=CCn1c(SCC(=O)c2ccc(Br)cc2)nnc1-c1c[nH]c2ccccc12,108% (inactive)
15,COc1cc(/C=C/C(=O)c2ccccc2)ccc1Oc1nc(NCCO)nc(N2CCOCC2)n1,95.4% (inactive)
16,COC1CCN(Cc2ccc3c(NNC(=O)c4cnccn4)nc4cc(F)ccc4n23)C1 (centres undefined),-3.02% (active)
17,CC(C)NC(=O)c1cc(-c2ccc(NC(=O)Nc3ccc(N4CCOCC4)c(C(F)(F)F)c3)cc2)nc2cccnc12,94.4% (inactive)
18,O=C(N/N=C/c1ccco1)c1[nH]c2ccc(Br)cc2c1-c1ccccc1,72.5% (inactive)
19,O=C(CSc1nccc(=O)[nH]1)Nc1ccc(-c2nc3ccccc3[nH]2)cc1,108% (inactive)
